This is part of a sample that, as a whole, favours compounds with a hit. Of some 79,000 tested, about 15% had one in any assay. Unmarked numbers belong to inactive results. Active and inactive are the calls of the source. Rule as the data show it: active = growth inhibition above about 70%; inactive = the rest.

Among the data in PubChem BioAssay (NCI) are growth inhibition values, retold here.

Test [1] can be described thus: NCI Yeast Anticancer Drug Screen. Data for the rad50 strain (AID 155).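 Also: 0% = growth of vehicle-only cultures of the same strain.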 The note with it: S. cerevisiae rad50 strain growth inhibition, active compounds read high. The method, boiled down:
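Inhibition values express reduced yeast growth in compound-treated cultures relative to vehicle-treated controls.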

A short description of test [2]: NCI Yeast Anticancer Drug Screen. Data for the mec2-1 strain (AID 157). The note with it: S. cerevisiae mec2-1 strain, active compounds read high. The method, boiled down: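 Test agents were screened against the mec2-1 yeast strain, with defined DNA repair or cell cycle alteration. Growth was scored as inhibition against vehicle-only controls.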
A short description of test [3]: NCI Yeast Anticancer Drug Screen. Data for the sgs1 mgt1 strain (AID 161).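 Also: 0% = growth of cultures given vehicle only.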 Conditions: S. cerevisiae sgs1 mgt1 strain, active compounds read high. Summed up:
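Test agents were incubated with a DNA-repair-mutant yeast strain. Growth was then read and compared against vehicle-treated controls.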

Test [4] is described as follows: NCI Yeast Anticancer Drug Screen. Data for the cln2 rad14 strain (AID 165).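 Also: 0% = growth equal to vehicle treated cultures.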 Conditions: S. cerevisiae cln2 rad14 strain, active compounds read high. The method, boiled down:
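Growth of compound-exposed yeast (cln2 rad14 genotype) measured and expressed as inhibition relative to vehicle.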

Test [5] can be described thus: NCI Yeast Anticancer Drug Screen. Data for the bub3 strain (AID 167). Conditions: S. cerevisiae bub3 mutant strain, active compounds read high. Summed up: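 Steps: expose the mutant yeast strain to compound; grow alongside vehicle-treated cultures; measure growth; express inhibition against the vehicle cultures.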
Test [6] can be described thus: NCI Yeast Anticancer Drug Screen. Data for the mlh1 rad18 strain (AID 175). Conditions: S. cerevisiae mlh1 rad18 strain growth inhibition, active compounds read high. The method, boiled down: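 In this whole-cell yeast screen, a strain with altered DNA damage repair is challenged with compound, and its growth is measured against matched vehicle-treated controls.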
Where [7] appears, read: at 5.0 µM (retest, dose inferred, filed as 0.5).
[8] abbreviates: at 50.0 µM (retest, dose inferred, filed as 5.0).

Regarding `O=C1OC(=O)c2cc([N+](=O)[O-])cc3cccc1c23`, the growth inhibition was 3% in test [1] (setting [7]); 97% (active) in test [1] (setting [8]); 22.9% in test [1] (at 50.0 µM); 13% in test [2] (setting [7]); 99% (active) in test [2] (setting [8]); 36.2% in test [2] (at 50.0 µM). For the same molecule, the growth inhibition in test [3] (setting [7]) is 3%; in test [3] (setting [8]), 99% (active); in test [3] (at 50.0 µM) it was 29.2%; in test [4] (setting [7]) it was 22%; in test [4] (setting [8]) it was 98% (active); in test [4] (at 50.0 µM), 36.6%. Besides, the growth inhibition in test [5] (setting [7]) is 21%; in test [5] (setting [8]), 99% (active); in test [5] (at 50.0 µM), 47.5%; in test [6] (setting [7]), 8%; in test [6] (setting [8]), 99% (active); in test [6] (at 50.0 µM), 76.7% (active).

Turning to `CCN(CC)CCCCSc1ccc([N+](=O)[O-])cc1[N+](=O)[O-]`, the growth inhibition in test [1] (setting [7]) was 27%; in test [1] (setting [8]), 45%; in test [1] (at 50.0 µM) it was 77.6% (active); in test [2] (setting [7]), 32%; in test [2] (setting [8]), 36%; in test [2] (at 50.0 µM) it was 45.4%. Further, the growth inhibition in test [3] (setting [7]) is 32%; in test [3] (setting [8]), 68%; in test [3] (at 50.0 µM), 72.8% (active); in test [4] (setting [7]) it was 43%; in test [4] (setting [8]), 43%; in test [4] (at 50.0 µM) it was 59.3%. Also, the growth inhibition in test [5] (setting [7]) is 30%; in test [5] (setting [8]), 47%; in test [5] (at 50.0 µM) it was 65.8%; in test [6] (setting [7]) it was 23%; in test [6] (setting [8]), 44%; in test [6] (at 50.0 µM), 71.9% (active).

As for `C/C(CCn1[nH]c(=O)ccc1=O)=N\Nc1ccc([N+](=O)[O-])cc1[N+](=O)[O-]`, the growth inhibition in test [1] (setting [7]) is 44%; in test [1] (setting [8]) it was 97% (active); in test [1] (at 50.0 µM), 67.3%; in test [2] (setting [7]), 20%; in test [2] (setting [8]), 98% (active); in test [2] (at 50.0 µM) it was -0.6%. Besides, the growth inhibition in test [3] (setting [7]) is 27%; in test [3] (setting [8]), 98% (active); in test [3] (at 50.0 µM), 19.6%; in test [4] (setting [7]), 23%; in test [4] (setting [8]), 81% (active); in test [4] (at 50.0 µM), 24.4%. Also, the growth inhibition in test [5] (setting [7]) was 32%; in test [5] (setting [8]) it was 98% (active); in test [5] (at 50.0 µM), 25.9%; in test [6] (setting [7]) it was 45%; in test [6] (setting [8]) it was 98% (active); in test [6] (at 50.0 µM), 73.2% (active).

Turning to `O=C1/C(=C\c2ccccc2)CN(C(=O)CCN2CCCCC2)C/C1=C/c1ccccc1`, the growth inhibition in test [1] (setting [7]) was 16%; in test [1] (setting [8]), 71% (active); in test [1] (at 50.0 µM), 89.8% (active); in test [2] (setting [7]), 22%; in test [2] (setting [8]), 57%; in test [2] (at 50.0 µM), 92.8% (active). Besides, the growth inhibition was 98% (active) in test [3] (setting [7]); 99% (active) in test [3] (setting [8]); 90.3% (active) in test [3] (at 50.0 µM); 83% (active) in test [4] (setting [7]); 99% (active) in test [4] (setting [8]); 90.3% (active) in test [4] (at 50.0 µM). The growth inhibition was 99% (active) in test [5] (setting [7]); 99% (active) in test [5] (setting [8]); 90.8% (active) in test [5] (at 50.0 µM); 28% in test [6] (setting [7]); 74% (active) in test [6] (setting [8]); 88.8% (active) in test [6] (at 50.0 µM).

Regarding `Nc1ccc2c(c1)[nH]c(=O)c1c(Cl)cccc12`, the growth inhibition was -108% in test [1] (setting [7]); 47% in test [1] (setting [8]); 84.5% (active) in test [1] (at 50.0 µM); -41% in test [2] (setting [7]); -26% in test [2] (setting [8]); 41% in test [2] (at 50.0 µM). For the same molecule, the growth inhibition in test [3] (setting [7]) was -58%; in test [3] (setting [8]) it was -33%; in test [3] (at 50.0 µM), 21.4%; in test [4] (setting [7]), -46%; in test [4] (setting [8]), -39%; in test [4] (at 50.0 µM) it was 48.5%. In addition, the growth inhibition was -50% in test [5] (setting [7]); -42% in test [5] (setting [8]); 4.8% in test [5] (at 50.0 µM); -87% in test [6] (setting [7]); -45% in test [6] (setting [8]); 55.5% in test [6] (at 50.0 µM).

Turning to `COc1cc(OC)cc(C2SCC(=O)N2c2nncs2)c1` (stereo not given), the growth inhibition was 2% in test [1] (setting [7]); 2% in test [1] (setting [8]); 20.2% in test [1] (at 50.0 µM); -5% in test [2] (setting [7]); -3% in test [2] (setting [8]); 97% (active) in test [2] (at 50.0 µM). In addition, the growth inhibition in test [3] (setting [7]) is 0%; in test [3] (setting [8]), 2%; in test [3] (at 50.0 µM), 55.5%; in test [4] (setting [7]), -2%; in test [4] (setting [8]), 2%; in test [4] (at 50.0 µM), 98.8% (active). For the same molecule, the growth inhibition in test [5] (setting [7]) was 1%; in test [5] (setting [8]), 13%; in test [5] (at 50.0 µM), 98.6% (active); in test [6] (setting [7]), 0%; in test [6] (setting [8]), 4%; in test [6] (at 50.0 µM), 96.8% (active).

For `CCCCCC(C)NCC(O)Cc1ccc(OCCCC)cc1` (stereo not given), the growth inhibition is 22% in test [1] (setting [7]); 100% (active) in test [1] (setting [8]); 99.5% (active) in test [1] (at 50.0 µM); 29% in test [2] (setting [7]); 99% (active) in test [2] (setting [8]); 99.3% (active) in test [2] (at 50.0 µM). Also, the growth inhibition is 37% in test [3] (setting [7]); 100% (active) in test [3] (setting [8]); 99.3% (active) in test [3] (at 50.0 µM); 34% in test [4] (setting [7]); 100% (active) in test [4] (setting [8]); 98.9% (active) in test [4] (at 50.0 µM). Also, the growth inhibition is 42% in test [5] (setting [7]); 100% (active) in test [5] (setting [8]); 99.5% (active) in test [5] (at 50.0 µM); 20% in test [6] (setting [7]); 100% (active) in test [6] (setting [8]); 99.7% (active) in test [6] (at 50.0 µM).

Consider `CC(=O)NNc1nc(C)c(C(=O)NNC(=O)C(=O)Nc2c(C)cccc2C(C)C)s1`, for which the growth inhibition in test [1] (setting [7]) was 3%; in test [1] (setting [8]) it was 85% (active); in test [1] (at 50.0 µM), 43.1%; in test [2] (setting [7]), 1%; in test [2] (setting [8]), 88% (active); in test [2] (at 50.0 µM), 33%. The growth inhibition in test [3] (setting [7]) is 6%; in test [3] (setting [8]) it was 89% (active); in test [3] (at 50.0 µM), 47%; in test [4] (setting [7]), 0%; in test [4] (setting [8]) it was 49%; in test [4] (at 50.0 µM), 9%. In addition, the growth inhibition in test [5] (setting [7]) is 4%; in test [5] (setting [8]), 87% (active); in test [5] (at 50.0 µM), 37.5%; in test [6] (setting [7]), -4%; in test [6] (setting [8]) it was 74% (active); in test [6] (at 50.0 µM), 44.1%.

Regarding `CC(=O)C1CCCCC1/C=C/[N+](=O)[O-]` (stereo not given), the growth inhibition in test [1] (setting [7]) was 23%; in test [1] (setting [8]) it was 93% (active); in test [1] (at 50.0 µM) it was 99.5% (active); in test [2] (setting [7]), 16%; in test [2] (setting [8]) it was 74% (active); in test [2] (at 50.0 µM), 99.7% (active). Further, the growth inhibition was 25% in test [3] (setting [7]); 93% (active) in test [3] (setting [8]); 99.1% (active) in test [3] (at 50.0 µM); 6% in test [4] (setting [7]); 27% in test [4] (setting [8]); 99% (active) in test [4] (at 50.0 µM). Besides, the growth inhibition in test [5] (setting [7]) is 30%; in test [5] (setting [8]), 91% (active); in test [5] (at 50.0 µM) it was 99.5% (active); in test [6] (setting [7]), 42%; in test [6] (setting [8]), 97% (active); in test [6] (at 50.0 µM), 99.2% (active).

Take `CCCCCCCCCCCCCCCCCC[n+]1cccc(C(=O)N2CCOCC2)c1`: the growth inhibition in test [1] (setting [7]) was 91% (active); in test [1] (setting [8]), 99% (active); in test [1] (at 50.0 µM), 99.8% (active); in test [2] (setting [7]) it was 86% (active); in test [2] (setting [8]) it was 100% (active); in test [2] (at 50.0 µM), 99.8% (active). Besides, the growth inhibition in test [3] (setting [7]) was 99% (active); in test [3] (setting [8]) it was 100% (active); in test [3] (at 50.0 µM) it was 99.8% (active); in test [4] (setting [7]), 60%; in test [4] (setting [8]), 99% (active); in test [4] (at 50.0 µM), 99.3% (active). The growth inhibition was 86% (active) in test [5] (setting [7]); 99% (active) in test [5] (setting [8]); 99.7% (active) in test [5] (at 50.0 µM); 97% (active) in test [6] (setting [7]); 100% (active) in test [6] (setting [8]); 99.8% (active) in test [6] (at 50.0 µM).
